High-throughput results: PubChem, The Scripps Research Institute Molecular Screening Center
This is a sample that favours compounds with a hit; in the whole collection about 5.7% have one here.
DAX1 inh-1 – inhibitors of human orphan nuclear receptor DAX1 (NR0B1); AID 504766; actives 0.99% (n = 340,000); P51843; inhibition, % at 6.75 µM; HEK293 Gal4-DAX1 luciferase reporter, luminescence;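 active = inhibition above the mean over all tested compounds plus 3 SD, cut at about 4.2% in these data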;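 note: inhibition shows as a rise in luminescence from relieved DAX1 repression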
Target sequence (P51843 207-470 limits assumed): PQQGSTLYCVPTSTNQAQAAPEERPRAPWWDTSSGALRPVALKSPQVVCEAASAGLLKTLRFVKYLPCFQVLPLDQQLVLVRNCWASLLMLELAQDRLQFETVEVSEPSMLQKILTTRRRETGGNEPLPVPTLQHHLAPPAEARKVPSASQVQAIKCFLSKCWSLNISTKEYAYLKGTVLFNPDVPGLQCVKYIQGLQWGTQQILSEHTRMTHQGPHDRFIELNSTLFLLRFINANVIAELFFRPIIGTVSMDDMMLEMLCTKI
hgDAF-12 ag – agonists of H. glycines DAF-12 nuclear receptor | HEK293 GAL4-hgDAF12 UAS-luciferase reporter, agonist luminescence; normalized to butyrate control | activation, % at 6.8 µM | actives 1.8% (n = 370,000);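 active = activation above a cutoff set at the mean of all screened compounds plus 3 SD, cut at about 10% in these data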
DAX1 inh-2 – inhibitors of DAX1 repression of SF-1 activated StAR promoter. HEK293T StAR-luciferase reporter, SF-1/DAX-1 repression relief. inhibition, % at 6.8 µM. actives 1.1% (n = 370,000). AID 652010;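 active = inhibition above the mean over all tested compounds plus 3 SD, cut at about 3.6% in these data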;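 note: higher inhibition means more luminescence from relief of DAX-1 repression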
ssDAF12 agonist – S. stercoralis DAF-12 activation, primary screen; HEK293 ssDAF-12/GRIP1 lit1-tk-luc reporter, luminescence; % of 3 µM dafachronic acid response; activation, % at 6.8 µM; actives 1% (n = 370,000);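 active = activation above the mean over all tested compounds plus 3 SD, cut at about 0.9% in these data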
hcDAF12 agonist – activators of H. contortus DAF-12 nuclear receptor; activation, % at 6.8 µM; HEK293 hcDAF-12 lit1-tk-luc reporter, luminescence; 0% DMSO, 100% Δ7-dafachronic acid; actives 1.4% (n = 370,000);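 active = activation above the mean of all tested compounds plus 3 SD, cut at about 5.5% in these data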
AHR activator – human AHR activation; AHR-responsive luciferase reporter cells, luminescence; AID 2796; actives 2.5% (n = 320,000); activation, % at 5 µM; in the data active = activation above about 47%
Large screens that a line does not name were inactive.

C[C@@H](c1ccccc1)N1C[C@@H](COCc2ccccc2)Oc2cc(N3CC[C@H](O)C3)ccc2S1(=O)=O	none (no result: DAX1 inh-1, AHR activator)
Oc1nc(Nc2cccc(Cl)c2)sc1/C=C1\C=Nc2ccccc21	AHR activator 117
O=C(NNc1nc2c(F)cccc2s1)C1COc2ccccc2O1 (centres undefined)	none
Cc1cc(OCC(=O)NCc2ccncc2)c2c(C)cc(=O)oc2c1	AHR activator 61
CCCCCC(=O)Nc1nc(C)c(-c2csc(Nc3ccc(Cl)cc3)n2)s1	AHR activator 65
COc1ccc(C(=O)/C=C\c2ccc(NC(=O)c3cccs3)cc2)cc1	hcDAF12 agonist 6.5
COc1cc(NC(=O)COC(=O)/C=C/c2c(C)nn(C3CCS(=O)(=O)C3)c2Cl)cc(OC)c1OC (centres undefined)	none
COc1cccc(C(=O)Nc2nc(-c3ccc4c(c3)OCO4)cs2)c1	AHR activator 68
C/C(=N\NS(=O)(=O)c1ccc([N+](=O)[O-])cc1)c1ccc(NC(=O)c2ccco2)cc1	hgDAF-12 ag 12, DAX1 inh-2 4.3
CC1CCCC(C)N1S(=O)(=O)c1ccc(Cl)cc1 (centres undefined)	DAX1 inh-1 4.7
CN(C)c1ccc(CNS(=O)(=O)c2ccc3c(c2)NC(=O)CS3)cc1	none
O=C(NCc1ccc2c(c1)OCO2)C1CCN(S(=O)(=O)c2cccc3nsnc23)CC1	none
CCOC(=O)[C@]12CCCC=C1N(Cc1ccc3c(c1)OCO3)C(=O)[C@H](CC(=O)NCC13CC4CC(CC(C4)C1)C3)C2	none (no result: DAX1 inh-1, AHR activator)
CCSc1cc(N2CCCC2)nc(-c2ccc(Cl)cc2)n1	none
CCOC(=O)c1cc(-c2csc(-c3ccc(C(F)(F)F)cc3)n2)on1	none
COc1ccc(-c2nc(SCC(=O)NC3CCCC3)c(-c3ccc(OC)cc3)[nH]2)cc1	AHR activator 49
Cc1ccc(NC(=O)c2nnn(-c3cc(C)cc(C)c3)c2N)cc1	none
CC(=O)NC(C)(c1ccccc1)c1nc(-c2ccc(F)c(Cl)c2)cs1 (centres undefined)	none (no result: DAX1 inh-1, AHR activator)
Cc1ccc(CSc2nc3ccncc3n2CC(=O)Nc2cc(C)cc(C)c2)cc1	none
Nn1c(SCC(=O)NCCC2=CCCCC2)nnc1C1CCCCC1	none
CCOc1ccc(-n2c(SCc3nc(-c4cccs4)no3)nnc2-c2ccncc2)cc1	none
O=C1Nc2ccccc2OC1CC(=O)N1CCOCC1 (centres undefined)	DAX1 inh-1 6.0
Cc1sc2nc(CN3CCOCC3)nc(NS(=O)(=O)c3ccccc3)c2c1C	DAX1 inh-1 6.3
CNC(=O)c1ccsc1NC(=O)c1ccc(Cl)s1	AHR activator 66
O=Cc1nccc2ccccc12	none (no result: AHR activator)
CS(=O)(=O)c1ccc2nc(NC(=O)c3ccc(S(=O)(=O)NCC4CCCO4)cc3)sc2c1 (centres undefined)	DAX1 inh-1 5.4
O=C(Nc1cccc(C(F)(F)F)c1)Oc1ccc(Cl)c2cccnc12	AHR activator 49
COC(=O)C(NC(C)=O)(Nc1ccc(C)cn1)C(F)(F)F (centres undefined)	DAX1 inh-1 4.2
CCn1c2ccccc2c2cc(C=NNC(=O)c3ccoc3C)ccc21	hgDAF-12 ag 11.5 (no result: DAX1 inh-1, AHR activator)
Cc1ccccc1NC(=O)C1CCCN1S(=O)(=O)c1cccc2cccnc12 (centres undefined)	none (no result: hgDAF-12 ag, DAX1 inh-2, ssDAF12 agonist, hcDAF12 agonist)
O=C(Cc1ccccc1)N/N=C/C=C/c1ccccc1[N+](=O)[O-]	none (no result: DAX1 inh-1)
O=C(O)c1cc(-c2ccc(N3CCOCC3)cc2)nn1-c1ccccc1Cl	none
CCn1c2ccccc2c2cc(NC(=O)CNCc3ccccc3OC)ccc21	none
COc1ccc(CNC(=O)C(c2cccs2)N(Cc2ccco2)C(=O)Cc2cccs2)cc1 (centres undefined)	none
O=C1CNC(=O)/C(=C/c2ccco2)N1	DAX1 inh-1 4.4
N#Cc1nc(COc2ccc(F)cc2)oc1N1CCN(Cc2ccccc2)CC1	none
NC(=O)c1ccc(Oc2ccc(C(N)=O)cc2)cc1	DAX1 inh-1 5.2
Nc1nc(-c2ccc(Oc3ccccc3)cc2)cs1	none
CS(=O)(=O)N(CC(=O)Nc1ccccc1C(=O)NCc1ccccc1)c1ccc2c(c1)OCCO2	none
COc1cccc(NC(=O)CN(C)C(=O)c2cc3c(s2)CCCC3)c1	DAX1 inh-2 3.7
COc1ccc(-c2cnn3c4c(c(C)nc23)CCN4C2CCCC2)cc1OC	DAX1 inh-1 5.9
Cn1nc2c(c1C(=O)N1CCCC(C(=O)c3cc(F)ccc3F)C1)CCCC2 (centres undefined)	none
Clc1cccc(Cc2c(-c3ccco3)nc3ccc(Br)cn23)c1	ssDAF12 agonist 1.9 (no result: DAX1 inh-1, AHR activator)
COC(=O)C1=C(C)NC(=O)NC1c1ccco1 (centres undefined)	none
CCn1c(=O)c2c(nc3n2CCS3)n(C)c1=O	none
Cn1c2ccc(F)cc2c2ncn(CCN3CCOCC3)c(=O)c21	DAX1 inh-1 7.2
O=C(Nc1cc(-c2ccccc2)[nH]n1)c1ccccc1F	hgDAF-12 ag 12.3 (no result: DAX1 inh-1)
Cc1ccc(C(=O)Nc2cccnc2)cc1S(=O)(=O)N1CCCC1	AHR activator 54
Nc1c2c(nc3ccc(Br)cc13)N(c1ccccc1)CC2	AHR activator 76
Cc1nn(C)cc1/C=C/C(=O)c1cccs1	DAX1 inh-1 5.2, hgDAF-12 ag 12
O=S1(=O)CC(N2CCCC2)CN1C1CCCC1 (centres undefined)	none (no result: DAX1 inh-1, AHR activator)
CCN(CC)C(=O)Oc1ccc(Cl)c2cccnc12	none
Cc1ccc(NC(=S)c2ccc3ccccc3n2)c(C)c1	none
Cc1nc2c(N=Nc3ccccc3F)c(N)nn2c(N)c1C#N	AHR activator 59.6
O=C(Nc1ccc(Cl)cc1)c1ccco1	DAX1 inh-1 5.2
CC(=O)c1c(O)cc(=O)n(-c2ccccc2)c1-c1ccc(C)cc1	none
CN(CCc1ccccn1)C(=O)c1cc(COc2ccc(F)cc2F)on1	none
O=C(C[C@H]1C(=O)N(C2CCCCC2)C[C@@H]1c1ccccc1)Nc1ccc(Br)cc1	none (no result: AHR activator)
O=C(O)C1CC(C(=O)O)SS1 (centres undefined)	none (no result: AHR activator)
O=c1n(-c2ccc(Br)cc2)cnn1-c1ncccc1[N+](=O)[O-]	DAX1 inh-1 4.3
Cn1cc(C=C2C(=O)CC(C)(C)CC2=O)c2ccccc21	ssDAF12 agonist 1.3
COc1ccc(-c2csc(/C=C/c3ccc4c(c3)OCO4)n2)cc1OC	AHR activator 54
CCc1ccc(Cn2nnc(C(=O)Nc3cccc(C)c3)c2N)cc1	DAX1 inh-1 4.3
CN(C)CCCN=Cc1c(-c2ccccc2)[nH]n(-c2nc3ccccc3s2)c1=O	none
O=C(CNC(=O)c1ccco1)N=Nc1c(O)n(CCc2ccccc2)c2ccccc12	AHR activator 59
O=c1cc(N2CCc3ccccc32)[nH]c(=O)n1Cc1ccc(F)cc1	hcDAF12 agonist 5.8
Cc1ccc2c(c1)N(CCCC(=O)Nc1cccc(C(F)(F)F)c1)C(=O)CO2	none
COc1ccc(Nc2nc(-c3cccnc3)cs2)c(OC)c1	none (no result: AHR activator)
